# Shown are actives, neighbours in structure and some others; about 0.99% of the full set was active somewhere.
# Hsp90 block: tumor Hsp90 inhibitors, primary screen, cell lysate, fluorescence polarization, NCI-N417 lysate. Heat shock protein HSP 90-alpha (Homo sapiens), P07900. Cy3B-geldanamycin FP displacement. inhibition, % at 30 µM. 64,000 compounds, 0.35% hits;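 active = inhibition above 50%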;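 note: 0% = tracer plus lysate wells and 100% = tracer alone without lysate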
# SK-BR-3 tox 24h: SK-BR-3 proliferation inhibitors, primary screen, cell-based, human, 24 h | SK-BR-3 viability, CellTiter-Glo ATP luminescence; stronger effect = lower value | viability, % at 10 µM | 41,000 compounds, 0.47% hits | AID 847, 2007;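 active = viability at or below the median of all test compounds minus 3 SD, in both replicates if run twice, cut at about 45% in these data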;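 note: 100% = median untreated cell wells and 0% = median positive control drug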
# Cdc25B block: inhibitors of Cdc25B phosphatase catalytic domain, primary screen, biochemical, OMFP fluorescence | M-phase inducer phosphatase 2 (Homo sapiens), P30305 | recombinant Cdc25B, OMFP fluorescence Ex485/Em525 | inhibition, %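 (compounds tested at 10 µM final in the well)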 | 65,000 compounds, 0.1% hits | AID 368, 2006; in the data active = inhibition above about 50%
# PKA kinase inh: inhibitors of human PKA kinase activity, primary screen, biochemical, ATP-depletion luminescence, Kemptide substrate. 65,000 compounds, 0.1% hits. cAMP-dependent protein kinase catalytic subunit alpha (Homo sapiens), P17612. inhibition, % at 6 µM. PKA Kemptide phosphorylation, Kinase-Glo ATP luminescence;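 active = inhibition above the screen-wide mean inhibition plus 3 SD, cut at about 21% in these data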
# MKP-1 inh: MKP-1 phosphatase inhibitors, primary screen, biochemical, in vitro | 65,000 compounds, 0.15% hits | inhibition, %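 (compounds tested at a single concentration somewhere between 10 and 100 µM)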 | AID 374, 2006 | Dual specificity protein phosphatase 1 (Homo sapiens), P28562 | recombinant MKP-1, OMFP hydrolysis fluorescence;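 active = inhibition above about 50%, limit read from the data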;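 note: 0% = DMSO max control wells and 100% = wells with enzyme stopped by NaOH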
# ROCK2 inh: inhibitors of human ROCK2 kinase, primary screen, biochemical, high-throughput, luminescence | inhibition, % at 6 µM | Rho-associated protein kinase 2 (Homo sapiens), O75116 | purified ROCK2, Kinase-Glo ATP depletion luminescence | 60,000 compounds, 0.35% hits;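 active = inhibition above the screen-wide mean inhibition plus 3 SD, cut at about 18% in these data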;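 note: plate controls were DMSO wells for no effect and Y-27632 control wells after no-enzyme background subtraction for full effect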
# Redox H2O2 0p5DTT: redox cycling H2O2 generation, 0.5 mM DTT, dose response, artefact control, biochemical, Cdc25B catalytic domain. cell-free redox cycling H2O2 generation. 30 compounds, 50% hits. EC50, µM. shares compounds with Cdc25B block; in the data active = EC50 below about 30 µM
# Redox H2O2 1DTT: redox cycling H2O2 generation, 1 mM DTT, dose response, artefact control, biochemical, 1.0 mM DTT, Cdc25B catalytic domain | AID 683, 2007 | shares compounds with Cdc25B block | cell-free redox cycling H2O2 generation | EC50, µM | 30 tested, under 10 active; in the data active = EC50 below about 50 µM
# Redox cycler: redox cycling hydrogen peroxide production, dose response, artefact control, biochemical, probe assessment; shares compounds with MKP-1 inh; Redox cycling H2O2 generation, DTT, phenol red/HRP; EC50, µM; 60 tested, under 10 active; call rule not given here
# * marks the source's active call; other numbers are inactive results; · = not tested or not shown.
SMILES,Hsp90 block,SK-BR-3 tox 24h,Cdc25B block,PKA kinase inh,MKP-1 inh,ROCK2 inh,others
O/N=C/c1c[nH]c2ccccc12,-11,96,-7,64*,0,82*,
Cc1c(C(=O)N2CCC3(CC2)OCCO3)sc2ncnc(N3CCN(c4ccccn4)CC3)c12,-2,38*,-6,5,12,1,
CS(=N)(=O)CC[C@H](N)C(=O)O (some centres not stated),-6,·,·,·,·,·,
CCCCNC(=O)c1c(N)n(CCCOC)c2nc3ccccc3nc12,-3,95,-3,-3,37,·,Redox cycler=>50
C[C@H]1CCC[C@H](O)CCCCCc2cc(O)cc(O)c2C(=O)O1,87*,·,-10,3,10,4,
NC(Cn1oc(=O)[nH]c1=O)C(=O)O (configuration not stated),41,·,·,·,·,·,
C=CCn1c(O)c(C(CC)=NCCCO)c(=O)[nH]c1=O,4,44*,-1,10,-29,1,
O=C(c1sc2ccccc2c1Cl)N1CCC2(CC1)OCCO2,-3,92,-6,5,-1,6,
O=C(CN1C(=O)CN=C(c2ccccc2)c2ccccc21)NCc1ccco1,-3,91,15,-5,0,-3,
CN(N=O)c1cc(O)ccc1O,99*,·,·,·,·,·,
COc1ccc(C2=NCC(=O)N(CC(=O)NCc3ccco3)c3sc4c(c32)CCCC4)cc1OC,0,67,56*,12,2,6,
NC1CCc2cc(O)c(O)cc2C1 (configuration not stated),53*,·,·,·,·,·,
C=CCn1c(O)c(C(CC)=Nc2ccccc2NC(C)=O)c(=O)[nH]c1=O,-2,117,8,-3,-29,3,
NC(N)=NOCC[C@H](N)C(=O)O,1,·,·,·,·,·,
C=CCn1c(O)c(C(CC)=NCc2cc(OC)cc(OC)c2)c(=O)[nH]c1=O,0,34*,-15,13,-23,3,
NC(CCCCCP(=O)(O)O)C(=O)O (configuration not stated),1,·,·,·,·,·,
CCn1nc(-c2ccccc2)nc2c(=O)n(C)c(=O)nc1-2,89*,38*,101*,4,98*,72*,Redox H2O2 0p5DTT=0.73*;Redox H2O2 1DTT=1.6*;Redox cycler=14*
C=CCN1C[C@@H](C)N([C@H](c2ccc(C(=O)N(CC)CC)cc2)c2cccc(OC)c2)C[C@@H]1C,-2,·,·,·,·,·,
CC(=O)OCC1=C(C(=O)[O-])N2C(=O)[C@@H](NC(=O)CCC[C@@H](N)C(=O)[O-])[C@H]2SC1.[Zn+2],-1,·,·,·,·,·,
C=CCN(CC=C)Cc1c[nH]c2ccccc12,-6,27*,-7,4,-10,2,
Nc1ncnc2c1ncn2[C@@H]1O[C@H](COP(=O)(O)CP(=O)(O)OP(=O)(O)O)[C@H](O)C1O (some centres not stated),1,·,·,·,·,·,

# Compound activity (PubChem BioAssay)
